Compound activity deposited in PubChem BioAssay by National Center for Advancing Translational Sciences (NCATS).
Sampled rows, rich in hits. Any-hit rate of the full collection: about 1.8%.
GLP-1R agonist = qHTS of GLP-1 Receptor Agonists; Glucagon-like peptide 1 receptor (Homo sapiens), P43220; actives 0.007% (n = 380,000); HEK293 GLP-1R CRE-luciferase, luminescence, 4-6 h; cells express a hypersensitive GLP-1R form; AID 624172, 2012; Potency, µM (highest dose often 45.6 µM), for inactives: at the top dose activation, hits mostly activators; further: % of control where 0% means no effect
Target sequence (P43220 whole entry, looked up): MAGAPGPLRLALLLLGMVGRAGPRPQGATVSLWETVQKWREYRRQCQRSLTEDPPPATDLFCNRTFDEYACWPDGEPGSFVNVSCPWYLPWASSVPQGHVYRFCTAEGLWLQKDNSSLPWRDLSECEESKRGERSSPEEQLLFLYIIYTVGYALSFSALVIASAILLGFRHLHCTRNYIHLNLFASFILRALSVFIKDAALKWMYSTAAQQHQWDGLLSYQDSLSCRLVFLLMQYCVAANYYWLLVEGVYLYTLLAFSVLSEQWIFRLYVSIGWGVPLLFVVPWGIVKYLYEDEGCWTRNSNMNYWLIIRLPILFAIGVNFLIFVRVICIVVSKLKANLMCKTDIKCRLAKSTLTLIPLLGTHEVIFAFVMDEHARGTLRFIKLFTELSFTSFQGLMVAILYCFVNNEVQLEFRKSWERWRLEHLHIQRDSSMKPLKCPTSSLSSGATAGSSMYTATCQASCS
Tb PFK block = qHTS Assay to Find Inhibitors of T. brucei phosphofructokinase; ATP-dependent 6-phosphofructokinase (Trypanosoma brucei brucei), O15648; T. brucei PFK, ADP-Glo luminescence; Potency, µM (top dose mostly 57.5 µM), for the others: at the highest dose activity, negative = inhibition, usual class: inhibitors; actives 0.17% (n = 330,000);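 further: 0% = uninhibited 1x PFK enzyme wells and -100% = no-enzyme wells; nearly all actives have a fitted effect of over 60% in size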
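ADP-Glo luminescence quantified ADP after 45 min at room temperature, with 1.25 nM T. brucei PFK, 0.1 mM ATP and 0.5 mM fructose-6-phosphate in pH 8.0 TEA buffer. qHTS titrations up to 57 µM; curves classified by quality.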
Tb PGK inh = qHTS Assay to Find Inhibitors of Phosphoglycerate Kinase; Potency, µM (series often up to 57.5 µM), without a hit: at the highest dose activity change, negative = inhibition, usual class: inhibitors; actives 0.043% (n = 380,000); PGK/GAPDH coupled, Kinase-Glo luminescence, 60 min; Phosphoglycerate kinase, glycosomal (Trypanosoma brucei brucei), P07378; AID 602233, 2012; further: on the % scale 0 is the no-effect control and ±100 the full control effect; nearly all actives have a fitted effect of over 60% in size
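Luminescent ATP detection (Kinase-Glo Plus) follows a 60-minute room-temperature incubation, with wells lacking PGK as controls. Buffer: 100 mM TEA (pH 7.6), 5 mM MgCl2, 0.01% Tween-20. Coupling enzyme GAPDH (100 nM final) supplies unstable 1,3-BPG in-well.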
GLP-1R inv ag = qHTS of GLP-1 Receptor Inverse Agonists (Inhibition Mode); Potency, µM (titrated, usually from 38.3 µM), without a hit: at the highest dose activity change, negative = inhibition, usual class: inhibitors; HEK293 GLP-1R CRE-luciferase, luminescence, 24 h; GLP-1R form is constitutively active; actives 1.6% (n = 410,000); further: on the % scale 0 is the no-effect control and ±100 the full control effect; nearly all actives have a fitted effect of over 55% in size
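qHTS in 1536-well format: reporter HEK293 cells expressing constitutive GLP-1R activity in DMEM + 10% Nu serum, 24 hr with compounds at 37 deg C, luminescence read after 12 min with detection reagent.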
Pin1 inh = qHTS Assay to Find Inhibitors of Pin1. Peptidyl-prolyl cis-trans isomerase NIMA-interacting 1 (Homo sapiens), Q13526. Pin1 FP peptide displacement, HiFluor488, 10 min. Potency, µM (top dose mostly 115 µM), for the others: at the highest dose activity, negative = inhibition, hits mostly inhibitors. actives 0.009% (n = 390,000); active means well fitted inhibition curve with a large enough effect in the polarisation, with a control signal flat, not every such curve was filed as active; inconclusive means small, poorly fitted or top-dose-only effect, or effect the other way, or a change in a side signal; inactive means no such curve, though single readings can be large or run the other way; the % refers to the polarisation; further: on the % scale 0 is the no-effect control and ±100 the full control effect
HEK293 tox = qHTS of GLP-1 Receptor Inverse Agonists: Cytotox Screen; Potency, µM (top dose mostly 38.3 µM), without a hit: top-dose activity change, negative = inhibition, usual class: inhibitors; HEK293 cAMP-luciferase reporter cells, luminescence, 24 h; AID 624418, 2012; actives 0.13% (n = 410,000);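 further: loss of luciferase light is scored as toxicity; on the % scale 0 is the no-effect control and ±100 the full control effect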
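To flag toxic compounds, the library was rerun on cells for 24 hr at 37 deg C and 5% CO2. Viability-linked luminescence was captured 12 min after adding luciferase detection reagent.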
An asterisk follows results filed as active; i = inactive; ? = inconclusive; · = no result given. Unless noted, the call rests on the fitted dose curve; in most records, active means well fitted curve in the direction sought with a large enough effect; inconclusive means small, poorly fitted or top-dose-only effect, or another doubt; inactive means no such curve, though single readings can be large; an effect the other way counts as inactive or inconclusive. Potency means the concentration at half of the fitted maximal effect.

SMILES | GLP-1R agonist | Tb PFK block | Tb PGK inh | GLP-1R inv ag | Pin1 inh | HEK293 tox
CC(=O)N1CCN(Cc2nc(C(c3ccccc3)c3ccccc3)no2)CC1 | 12% | -3% | -2% | 3% | -4% | 2%
CCc1ccc2oc(C(=O)N(Cc3ccc(N(C)C)cc3)Cc3ccco3)c(C)c2c1 | · | · | · | ? | 0% | 11%
Cc1cc2c(s1)c1cnn(Cc3cccc(C)c3F)c(=O)c1n2C | · | · | · | · | 20% | ·
COc1cccc2c1[C@@H]1CN(CCCCn3c(=O)[nH]c4c(sc5ncc(-c6ccccc6)nc54)c3=O)C[C@@H]1CO2 | -3% | -2% | 8% | 10µM* | ? | -22%
O=C(NNc1cccc(Cl)c1)c1cccnc1Cl | -2% | -18% | -3% | 1.3µM* | -2% | -34%
CC(C)(C)N/N=C/c1cc(Cl)cc([N+](=O)[O-])c1O | -21% | -4% | -17% | -1% | -14% | ?
CC1(C(=O)NCc2cccc3ccccc23)CCN1Cc1ccc2ccccc2c1 (stereo not given) | -6% | · | · | ? | · | -18%
Cc1cc(Nc2ccc(Cl)cc2)n(-c2cccc(Cl)c2)n1 | -4% | 1% | -2% | 7.9µM* | 1% | 64%
Cc1ccc2c(CC(=O)Nc3cc(C(F)(F)F)ccc3Cl)coc2c1C | · | · | i | 5% | 1% | -3%
C=CC[C@H](CC(=O)N(CCO)Cc1ccccc1)C(=O)NC[C@@H](OC(=O)[C@@H](CC=C)Cc1ccc(F)cc1)c1ccccc1 | -5% | -2% | 2% | 3.2µM* | -2% | -25%
Cc1ccccc1CN1CCc2c(OCC(=O)N3CCCc4ccccc43)cccc2C1=O | -3% | -4% | -3% | 10µM* | 31% | -16%
c1ccc(-c2nnsc2-c2ccccc2)cc1 | -2% | 2% | 4% | ? | -3% | -4%
CCCCNC(=O)c1ccc2c(c1)N(CC)C(=O)c1ccccc1S2 | · | · | -1% | ? | 6% | -4%
O=C(c1ccc(CS(=O)c2ccccc2Cl)o1)N1CCN(c2cccc(Cl)c2)CC1 (stereo not given) | · | · | -9% | 0.89µM* | -3% | ?
CSCCC(NS(=O)(=O)c1cccc(C(F)(F)F)c1)C(=O)Nc1ccccc1N1CCCC1 (stereo not given) | -16% | -7% | -3% | 10µM* | ? | -16%
COC(=O)c1ccccc1NC(=O)Cn1c(=O)n(-c2ccc(C)cc2)c(=O)c2ccccc21 | · | · | -7% | ? | -2% | -27%
Cc1cc(O)cc2c1C1CCC3(C)C(O)CCC3C1C=C2 (stereo not given) | 18% | · | 2% | -8% | -4% | -17%
CC(C)(C)NC(=O)C(c1cccc2ccccc12)n1c(=O)c(-c2cc3ccccc3[nH]2)nc2ccccc21 (stereo not given) | · | · | · | 6.3µM* | · | i
CC1(C)CC(NC2C3CC4CC(C3)CC2C4)CC(C)(C)N1 (stereo not given) | 6% | -1% | 2% | 3.2µM* | -6% | ?
Cc1cc(-c2ccc(C(C)C)c(S(=O)(=O)N3CCN(c4ccccc4)CC3)c2)on1 | 15% | 2% | i | ? | 13% | -9%
COC(=O)c1[nH]c2cc(OC)ccc2c1NC(=O)CN1CCN(c2cccc(C)c2)C(C)C1 (stereo not given) | -8% | 2% | -7% | 8.9µM* | 16% | ?
